From PubChem
Only some compounds are listed: those with a hit (about 3.1% of all), similar ones and a draw of the others.
Beta cell apopt: blocks beta cell apoptosis; AID 435005; INS-1E cytokine-induced death, ATP luminescence, 48 h; percent of positive-control rescue, neutral wells zero; 300,000 tested, 0.8% active; protection from apoptosis, % (test concentration not listed);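 active = Every replicate reaches about 75%, or at least half do and their mean reaches it too, limit read from the data; inconclusive = At least half of replicates reach the limit but their mean does not; inactive = Under half of replicates reach the limit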;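 note: 0% = cytokine-treated negative control wells and 100% = positive control rescue; higher means more ATP so stronger rescue from cytokine killing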
PP5 primary: blocks human protein phosphatase 5 activity. P53041. purified PP5c, OMFP substrate fluorescence. 320,000 tested, 0.18% active. inhibition, % at 6.7 µM;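 active = inhibition above the campaign's mean inhibition across all tested compounds plus 3 SD, cut at about 9.5% in these data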;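 note: 0% = DMSO only and 100% = 100 µM cantharidin control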
Target sequence (P53041 whole entry, looked up): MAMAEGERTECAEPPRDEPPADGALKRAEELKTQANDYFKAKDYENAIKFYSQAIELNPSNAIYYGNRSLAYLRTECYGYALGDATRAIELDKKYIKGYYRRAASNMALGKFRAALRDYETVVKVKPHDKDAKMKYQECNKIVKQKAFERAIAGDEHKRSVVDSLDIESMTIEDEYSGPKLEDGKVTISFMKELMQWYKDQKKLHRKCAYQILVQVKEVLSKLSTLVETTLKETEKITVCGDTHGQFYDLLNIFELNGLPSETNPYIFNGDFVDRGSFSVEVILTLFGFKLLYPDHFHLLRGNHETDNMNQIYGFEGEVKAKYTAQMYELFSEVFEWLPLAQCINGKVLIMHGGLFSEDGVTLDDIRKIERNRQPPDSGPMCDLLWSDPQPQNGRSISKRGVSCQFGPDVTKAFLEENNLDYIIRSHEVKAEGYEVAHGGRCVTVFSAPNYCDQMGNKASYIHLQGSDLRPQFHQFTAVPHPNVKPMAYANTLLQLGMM
SKKanGAS inh: SKKanGAS growth inhibition | S. pyogenes SKKanGAS, kanamycin growth, BacTiter-Glo, 6 h | AID 1662 | 300,000 tested, 1.3% active | inhibition, % at 7.5 µM;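 active = mean replicate score, as percent of positive control median, at least 50; inconclusive = mean below 50 but one replicate at or above 50; inactive = mean and every replicate below 50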;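 note: strain carries kanamycin resistance gene driven by streptokinase promoter and grows in 40 µg/ml kanamycin; loss of luminescence reflects streptokinase promoter inhibition or plain growth inhibition; 0% = median of DMSO wells and 100% = positive control at its reference dose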
PP1 counter: blocks human PP1-alpha phosphatase, a PP5 counter-screen; inhibition, % at 6.7 µM; AID 2235; P62136; 320,000 tested, 0.9% active; purified PP1alpha, OMFP fluorescence;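 active = inhibition above the mean inhibition of all tested compounds plus 3 SD, computed separately for each screening campaign, cut at about 15% in these data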
CSC inhib: blocks cancer stem cells | cancer stem cell-like cells viability, luminescence | inhibition, % at 7.5 µM | 300,000 tested, 1.1% active | AID 2717; in the data active = inhibition above about 75%; inconclusive = no clear call, values can overlap the other calls; tested in HMLE shEcad cells
PP1 inh confirm: confirmation of human PP1 phosphatase inhibitors | shares compounds with PP1 counter | purified PP1alpha, OMFP substrate fluorescence | inhibition, % at 6.7 µM | 1,900 tested, 52% active | AID 2358;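 active = mean PP1 inhibition above a set limit taken from the earlier primary screen, cut at about 15% in these data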
PP5 counter: PP5 phosphatase inhibition, counter-screen for PP1 inhibitors. shares compounds with PP1 counter. purified PP5c, OMFP fluorescence. inhibition, % at 6.7 µM. 1,900 tested, 4% active. AID 2360;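 active = mean PP5 inhibition over triplicate wells above about 9.5% taken from the earlier PP1 screen, limit read from the data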
The depositor's hits bear a star; ? = inconclusive; / = not tested or not shown.

SMILES	Beta cell apopt	PP5 primary	SKKanGAS inh	PP1 counter	CSC inhib	PP1 inh confirm	PP5 counter
Cc1cc(NCCCn2ccnc2)n2nc(-c3ccc(Cl)cc3)cc2n1	15.5	-0.3	7.8	5.6	26.8	/	/
CC1CCN(C(=O)Cn2nc(C(F)(F)F)c3c2CCCC3)CC1	/	-2.0	/	34.2*	8.2	-3.5	-3.9
CC1CCCN(S(=O)(=O)c2ccc(C(=O)Nc3nnc(-c4ccccn4)o3)cc2)C1 (stereo not given)	-25.4	1.5	5.6	18.2*	25.5	15.2*	-1.0
O=C(C1=C(O)C(=O)N(c2nc3ccc(Cl)cc3s2)C1c1ccco1)c1ccco1 (stereo not given)	-3.9	0.4	/	18.7*	/	25.2*	-2.0
Cc1ccc(NC(=O)c2cc(-c3ccco3)on2)cc1C	-1.7	2.4	-14.1	-2.5	-1.1	/	/
Cc1c(CCOC(=O)C23CC4CC(CC(C)(C4)C2)C3)sc[n+]1CC(=O)c1ccccc1	54.3	0.3	11.5	20.4*	-6.8	-6.9	-4.7
CC(C)(C)c1cc(NCCCn2ccnc2)n2ncc(-c3ccc(Cl)cc3)c2n1	8.6	10.4*	105.8*	38.0*	112.2*	39.1*	4.0
CCCCOc1ccc(C2C(C(=O)c3ccc(C)o3)=C(O)C(=O)N2CC2CCCO2)cc1 (stereo not given)	-1.8	0.2	10.7	19.9*	-5.4	27.0*	-2.3
Oc1ccccc1C(Nc1nccs1)c1ccc2cccnc2c1O (stereo not given)	87.0*	-2.7	74.9*	22.5*	137.7*	20.1*	-1.2
Cc1ccc(S(=O)(=O)NCC(=O)N2CCOCCOCCOCC2)cc1	-2.5	3.1	1.6	1.0	1.4	/	/
Cc1cc(C)cc(NC2=NC3(CCCCC3)N=C(N)N2)c1	-0.8	-1.6	-0.8	-4.8	53.1	/	/
COCc1nnc(NC(=O)c2ccc(S(=O)(=O)N(C)Cc3ccccc3)cc2)o1	5.0	4.1	38.5	22.4*	20.4	16.9*	3.8
CCOC(=O)c1sc(-n2[nH]c(C)cc2=O)nc1C	-2.4	-0.2	17.6	19.0*	-19.0	0.6	9.2
CC(=O)C1=C(O)C(=O)N(c2ccc(O)cc2)C1c1ccc(Cl)cc1 (stereo not given)	/	1.1	3.6	5.4	-12.7	/	/
O=C(O)c1cc(-c2ccc(Cl)cc2)n(-c2ccc(Cl)cc2)n1	-4.7	-1.1	-18.3	43.2*	0.7	45.2*	-3.1
CC(=O)N1CCCc2cc(S(=O)(=O)CCC(=O)Nc3cccc(C)c3C)ccc21	-3.9	1.8	2.4	-0.1	-5.5	/	/
O=c1/c(=C\c2cc([N+](=O)[O-])cc([N+](=O)[O-])c2O)sc2nc3ccccc3n12	-9.1	0.2	/	17.6*	11.6	25.6*	2.8
Cc1ccc(/C=N/Nc2ccnc3cc(Cl)ccc23)c(C)c1	101.3*	5.9	94.7*	33.1*	/	2.8	2.4
COc1cc(OC)c(OC)cc1CN1CCN(Cc2cccn2C)CC1	-2.3	-1.4	8.8	18.2*	-14.2	3.6	5.0
COc1ccccc1/C(O)=C(\C#N)c1nc2ccccc2[nH]1	-2.5	0.3	-3.7	-3.0	0.2	/	/
CCCC(=O)NC(c1ccc(C(C)C)cc1)c1ccc2cccnc2c1O (stereo not given)	/	-2.1	84.2*	26.4*	99.4*	23.4*	-1.1
CCOC(=O)CC(=O)CSc1nc(C)cc(C)c1C#N	/	2.1	1.9	-0.2	-2.7	/	/
O=C(NCCCn1ccnc1)c1ccc(C(F)(F)F)cc1	-2.3	2.9	2.2	-1.9	-26.4	/	/
Nc1c(C(=O)c2ccc(Br)cc2)oc2ccccc12	-3.1	2.9	-1.5	17.7*	12.9	-3.6	-3.4
Cc1cc(N2CCCC2)nc2ccc(NC(=S)NCCCN3CCC(C)CC3)cc12	9.4	1.8	-7.4	-3.9	2.4	/	/
SMILES	Beta cell apopt	PP5 primary	SKKanGAS inh	PP1 counter	CSC inhib	PP1 inh confirm	PP5 counter
CCCn1c(CN2CCN(C(=O)OCC)CC2)nc2c1c(=O)n(C)c(=O)n2C	9.6	3.6	0.1	54.5*	/	-5.0	-2.7
CC1(c2ccccc2)CC(C)(C)N2C(=O)C3(C(C#N)=C(N)Oc4cc(O)ccc43)c3cccc1c32 (stereo not given)	-19.4	6.6	31.8	1.9	1.9	/	/
Cc1nc2c(Br)c(C)nn2c2c1CCC2	-8.7	2.2	2.7	-3.9	-13.7	/	/
COc1ccc(OC)c(N2C(=NC(=O)C3CCCCC3)SC3CS(=O)(=O)CC32)c1 (stereo not given)	-2.6	1.4	5.4	-1.6	-12.6	/	/
O=C(N/N=C/c1ccc(O)c2ncccc12)c1cccc(Br)c1	108.8*	-0.7	15.4	20.9*	-0.7	18.1*	0.6
Cc1ccc(NC(=O)COC(=O)Cc2ccsc2)c(C)c1	/	2.5	0.0	-2.9	-0.9	/	/
O=C(COc1ccccc1)N1CCN(S(=O)(=O)c2ccc(Br)cc2)CC1	-6.6	-0.5	1.2	21.6*	1.5	-1.4	-0.5
COc1cccc(/C=N/NC(=O)c2ccc(-c3ccccc3)cc2)c1O	106.9*	1.8	22.2	22.0*	?	24.8*	2.0
CC(C)C(=O)NC(c1ccc(Cl)cc1Cl)c1ccc2cccnc2c1O (stereo not given)	/	1.6	81.4*	26.9*	100.1*	19.7*	-3.1
O=S(=O)(c1ccccc1C(F)(F)F)N1CCN(c2ncnc3sccc23)CC1	27.1	/	/	/	5.7	/	/
NS(=O)(=O)c1ccc(NC(=S)NCc2ccco2)cc1	-10.3	0.6	0.6	3.0	-7.0	/	/
CCOC(=O)c1sc2nc3c(SCC(=O)O)cc(C(=O)c4cc(F)ccc4O)cn3c(=O)c2c1C	-3.5	0.9	74.3*	60.9*	25.9	48.3*	-3.0
N=c1c(C(=O)NCc2ccco2)cc2c(=O)n3ccccc3nc2n1Cc1ccc(Cl)cc1	9.9	3.5	16.7	17.9*	2.7	6.5	-1.3
Cc1cc(NC(c2ccc(Cl)cc2)c2ccc3cccnc3c2O)no1 (stereo not given)	/	5.2	100.8*	21.6*	101.0*	15.3*	-1.6
O=C(c1ccccc1SCc1ccc(F)cc1)N1CCOCC1	-4.6	-2.4	4.2	-5.6	-22.0	/	/
CN(C)CCCn1cnc2c1c(=O)[nH]c(=O)n2Cc1ccccc1	-1.9	3.0	2.1	-2.0	-6.4	/	/
COc1ccc(O)c(C(=O)c2cc(SCC(=O)O)c3nc4sc5c(c4c(=O)n3c2)CCCC5)c1	-2.1	2.1	51.5*	29.1*	26.9	18.6*	-2.7
CCOC(=O)c1cc(-c2ccc(OC(F)F)cc2)nc2nc(SC)[nH]c(=O)c12	-1.4	-2.7	3.0	-0.7	7.3	/	/
